Screening results as filed in PubChem BioAssay.
Rows were chosen to be rich in hits. Some 2.3% of all compounds tested hit in one or more screens of this group.
MCL1 BIM primary: MCL1-BIM-BH3 interaction inhibition (human); 0.68% of 320,000 active; Q07820; inhibition, % at 10.9 µM; AID 2057; GST-MCL1 / FITC-Bim-BH3 fluorescence polarization;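 active means inhibition above the mean inhibition of all tested compounds plus 3 SD, set per campaign, cut at about 40% in these data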;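 further: 0% = DMSO wells and 100% = unlabeled Bim-BH3 peptide control; higher means more loss of mP so more displacement of Bim peptide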
Target sequence (Q07820 whole entry, looked up): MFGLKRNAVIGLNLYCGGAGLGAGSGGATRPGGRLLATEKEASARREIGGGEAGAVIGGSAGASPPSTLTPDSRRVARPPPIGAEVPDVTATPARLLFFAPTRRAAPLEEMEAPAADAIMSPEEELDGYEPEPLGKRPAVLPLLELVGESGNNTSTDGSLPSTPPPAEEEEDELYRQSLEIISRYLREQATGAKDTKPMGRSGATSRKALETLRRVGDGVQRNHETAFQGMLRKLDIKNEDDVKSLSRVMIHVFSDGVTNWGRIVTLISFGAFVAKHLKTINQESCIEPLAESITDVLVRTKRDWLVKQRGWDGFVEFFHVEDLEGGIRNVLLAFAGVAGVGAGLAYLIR
Bcl-xL primary: blocks human Bcl-xL binding to Bim BH3 peptide; GST-Bcl-xL / FITC-Bim BH3 peptide fluorescence polarization; inhibition, % at 10.9 µM; 0.7% of 320,000 active;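 active means inhibition above the mean of all tested compounds plus 3 SD, cutoff set per campaign, cut at about 30% in these data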;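 further: 0% = DMSO wells and 100% = unlabeled Bim-BH3 peptide competitor; inhibitors lower millipolarization by displacing the labeled peptide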
GLD-1 RNA inh: GLD-1-TGE RNA interaction inhibition (C. elegans). Q17339. purified GLD-1 + fluorescein TGE RNA, fluorescence polarization. inhibition, % at 5.96 µM. 0.44% of 320,000 active;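 active means percent inhibition above a per-plate cutoff, the plate mean of test compounds plus 3 SD, cut at about 30% in these data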;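 further: 0% = DMSO wells with GLD-1 and probe and 100% = wells lacking GLD-1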
Mcl1-Noxa inh: Mcl-1/Noxa interaction inhibition. TR-FRET Mcl-1/Noxa peptide binding, 2 h. inhibition, % at 21.7 µM. AID 1022. 1.5% of 220,000 active. Q07820;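 active means compounds that cut the protein-peptide binding signal by more than 50% relative to plate controls in a single-dose test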;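 further: His-tagged Mcl-1 with rhodamine Noxa BH3 peptide and terbium anti-His antibody; 0% = Mcl-1 plus Noxa peptide wells and 100% = peptide-only wells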
Bim-Mcl-1: disrupts Bim peptide binding to human Mcl-1. Q07820. Bead-based flow cytometry, Bim peptide-Mcl-1 binding. inhibition, % at 10 µM. 0.1% of 190,000 active; in the data active means inhibition above about 40%;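 further: 0% = no compound tracer wells and 100% = peptide blocker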
Mcl1 Bid PPI: disrupts binding of human Mcl-1 to Bid peptide. Q07820. TR-FRET Mcl-1/Bid-Dy647 peptide binding, 1536-well. inhibition, % at 21.7 µM. 0.97% of 220,000 active. AID 1021;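 active means compounds that cut the binding signal by more than half at the single screening dose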;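 further: His-tagged Mcl-1 with europium anti-His antibody binding Bid BH3 peptide; 0% = Mcl-1 plus peptide wells and 100% = peptide-only wells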
* marks the source's active call; other numbers are inactive results.

What do the screens show for `CCc1ccc(-c2nc(CS(=O)CC(=O)NC3CCCCCC3)c(C)o2)cc1` (stereo unspecified)?
MCL1 BIM primary: 1; Bcl-xL primary: 3; GLD-1 RNA inh: -6

How did CCOc1ccc(C(=O)Nc2cc(NC(=O)c3ccc(OCC)c(Cl)c3)cc(C(=O)O)c2)cc1Cl do in these assays?
Mcl1-Noxa inh: 84*; Bim-Mcl-1: -2; Mcl1 Bid PPI: 5

Results for CC1OC23CCCCC2C(C#N)(C(=N)O3)C1(C#N)C#N (stereo unspecified) ?
MCL1 BIM primary: 21; Bcl-xL primary: 26; GLD-1 RNA inh: 15; Mcl1-Noxa inh: 7; Bim-Mcl-1: 2; Mcl1 Bid PPI: -15

How did CCOc1ccc2[nH]c3c(NCCc4ccc(OC)c(OC)c4)ncnc3c2c1 do in these assays?
MCL1 BIM primary: 4; Bcl-xL primary: 7; GLD-1 RNA inh: 1; Mcl1-Noxa inh: 57*; Mcl1 Bid PPI: -49

Results for CSCc1nc2sc(C(=O)Nc3nc(C)cs3)c(C)c2c(=O)[nH]1 ?
MCL1 BIM primary: -2; Bcl-xL primary: 2; GLD-1 RNA inh: -14; Mcl1-Noxa inh: 79*; Bim-Mcl-1: 0; Mcl1 Bid PPI: -23

What do the screens show for `Cc1cccc(C)c1NC(=O)CN1CCc2ccccc2C1`?
MCL1 BIM primary: -9; Bcl-xL primary: -2; GLD-1 RNA inh: 10

How did Cc1ccccc1C(=O)N1CC(=O)Nc2ccc(F)cc2C1c1ccc(F)cc1 (stereo unspecified) do in these assays?
MCL1 BIM primary: 0; Bcl-xL primary: 86*; GLD-1 RNA inh: -1

How did CCc1ccccc1NS(=O)(=O)c1ccc2[nH]cc(C(=O)NCC3CCCO3)c(=O)c2c1 (stereo unspecified) do in these assays?
MCL1 BIM primary: 7; Bcl-xL primary: 8; GLD-1 RNA inh: -1; Mcl1-Noxa inh: 72*; Bim-Mcl-1: -2; Mcl1 Bid PPI: 59*

How did Cc1oc(C)c2c(=O)ccc3c(c12)OC(N)=C(C#N)C3c1ccccc1 (stereo unspecified) do in these assays?
MCL1 BIM primary: 39; Bcl-xL primary: 32*; GLD-1 RNA inh: 9; Mcl1-Noxa inh: 37; Mcl1 Bid PPI: -1

Results for O=C(N/N=C/C=C\c1ccccc1[N+](=O)[O-])c1cccs1 ?
MCL1 BIM primary: 11; Bcl-xL primary: 10; GLD-1 RNA inh: 5; Mcl1-Noxa inh: 10; Bim-Mcl-1: 0; Mcl1 Bid PPI: -14

Results for Cc1ccc(NC(=O)CCc2c(C)nc3ncnn3c2C)cc1 ?
MCL1 BIM primary: -1; Bcl-xL primary: -3; GLD-1 RNA inh: 6; Mcl1-Noxa inh: 6; Bim-Mcl-1: 0; Mcl1 Bid PPI: -11

How did O=C(CN1CCN(S(=O)(=O)c2cccc(Cl)c2)CC1)NCC1(N2CCOCC2)CCCCC1 do in these assays?
MCL1 BIM primary: -1; Bcl-xL primary: 1; GLD-1 RNA inh: -3

What do the screens show for `CC(C)=CC(=O)N1CCCC(N2CCN(c3ccc(F)cc3)CC2)C1` (stereo unspecified)?
MCL1 BIM primary: -4; Bcl-xL primary: 10; GLD-1 RNA inh: 6

Results for CN(C)c1ccc(NC(=O)CCn2c(=S)oc3ccccc32)cc1 ?
MCL1 BIM primary: 30; Bcl-xL primary: 1; GLD-1 RNA inh: 0; Mcl1-Noxa inh: 68*; Bim-Mcl-1: 2; Mcl1 Bid PPI: -15

What do the screens show for `Cc1ccc2nc(SCC(=O)N3CCN(C(=O)c4ccco4)CC3)[nH]c2c1`?
MCL1 BIM primary: -7; Bcl-xL primary: 3; GLD-1 RNA inh: 2; Mcl1-Noxa inh: 8; Bim-Mcl-1: -5; Mcl1 Bid PPI: -6

How did Cc1ccc(S(=O)(=O)N2CCOC2CNC(=O)C(=O)NCCN(C)C)cc1 (stereo unspecified) do in these assays?
MCL1 BIM primary: 2; Bcl-xL primary: -1; GLD-1 RNA inh: -11

Results for COc1ccc(CCNC(=O)COC(=O)Cn2cnc3c2c(=O)n(C)c(=O)n3C)cc1 ?
MCL1 BIM primary: 0; Bcl-xL primary: 2; GLD-1 RNA inh: 0

How did O=C(O)c1ccc2ncsc2c1 do in these assays?
MCL1 BIM primary: -2; Bcl-xL primary: 2; GLD-1 RNA inh: 5; Mcl1-Noxa inh: 56*; Mcl1 Bid PPI: 92*
